Bioassay records deposited in PubChem BioAssay by Broad Institute.
Most compounds without a hit are left out; they make up all but 6.7% or so of the library.
C diff growth = blocks growth of Clostridium difficile | AID 1259249 | Clostridium difficile clinical isolate growth, OD600, 24 h; active compounds read low | growth activity, negative = inhibition, % at 16 µg/mL (by protocol) | hit rate 0.25% among 86,000;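 active = mean growth activity at or below -80% and every replicate also at or below -80%; inconclusive = mean at or below -80% but some replicate above -80%; inactive = mean growth activity above -80%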
T cruzi growth-1 = inhibitors of T. cruzi proliferation; T. cruzi beta-gal in NIH3T3, GalScreen luminescence, 90 h; inhibition, % at 8.34 µM; hit rate 5.9% among 77,000;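 active = mean inhibition above about 93%, with at least 55% of replicates each passing it, limit read from the data, passing the limit was not always enough; inconclusive = only one of those two conditions holds; inactive = neither condition holds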
Pf Dd2 growth = blocks growth of Plasmodium falciparum Dd2 parasites; P. falciparum Dd2 growth, SYBR Green, 72 h; active compounds read low; activity change, % at 10 µM; hit rate 2.3% among 94,000; in the data active = activity change below about -80%; inconclusive = no clear call, values can overlap the other calls
T cruzi growth-2 = blocks T. cruzi growth in NIH3T3 host cells; hit rate 72% among 5,600; T. cruzi beta-gal in NIH3T3, GalScreen luminescence, 90 h; inhibition, % at 8.35 µM; shares compounds with T cruzi growth-1;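 active = mean replicate inhibition above about 95% and at least 55% of replicates individually reaching it, limit read from the data; inconclusive = only one of the two criteria is met; inactive = neither criterion is met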
T cruzi growth-3 = Trypanosoma cruzi proliferation inhibition. shares compounds with T cruzi growth-1. T. cruzi beta-gal in NIH3T3, GalScreen luminescence, 90 h. inhibition, % at 2.09 µM. hit rate 21% among 5,600. AID 651740;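 active = mean inhibition above about 95%, with at least 55% of replicates also reaching it, limit read from the data; inconclusive = meets just one of the two conditions; inactive = meets neither condition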
3T3 cytotox = cytotoxicity in mouse NIH/3T3 fibroblasts | shares compounds with T cruzi growth-1 | NIH/3T3 viability, CellTiter-Glo ATP luminescence, 90 h | cytotoxicity (signal decrease), % at 8.35 µM | hit rate 14% among 5,600;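 active = mean signal decrease across replicates above about 35% based on untreated-well scatter, with enough replicates individually passing, limit read from the data; inconclusive = no rule stated though some were filed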
NIH3T3 tox 2 = NIH/3T3 (mouse) viability loss. inhibition, % at 24.9 µM. AID 651744. NIH/3T3 viability, CellTiter-Glo ATP luminescence, 90 h. shares compounds with T cruzi growth-1. hit rate 56% among 5,600;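 active = mean loss of cell viability signal at or above a set limit, and enough replicates individually reaching it; inconclusive = meets only the mean limit or only the replicate share; inactive = meets neither condition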
Numbers stand for hits; – = inactive; ? = inconclusive; · = no result given; ! = repeats disagree.

SMILES | C diff growth | T cruzi growth-1 | Pf Dd2 growth | T cruzi growth-2 | T cruzi growth-3 | 3T3 cytotox | NIH3T3 tox 2
COCCNC[C@H]1[C@@H](c2ccccc2)[C@@H](CO)N1c1nc(C)c(C)s1 | – | 103 | – | – | – | – | –
CCc1csc(N2[C@@H](C#N)[C@H](c3ccc(-c4cccc(F)c4)cc3)[C@@H]2CO)n1 | – | 104.7 | – | 102.7 | – | – | –
C[C@H](O)C#Cc1ccc([C@H]2[C@@H](CO)N3CCCCN(S(=O)(=O)Cc4ccccc4)C[C@H]23)cc1 | – | – | – | · | · | · | ·
C[C@@H]1CN([C@@H](C)CO)S(=O)(=O)c2ccc(-c3ccncc3)cc2O[C@H]1CN(C)C(=O)c1ccc2c(c1)OCO2 | – | 106 | – | 99 | – | – | –
C[C@H](CO)N1C[C@H](C)[C@H](CN(C)C(=O)CCC(F)(F)F)OCCCC[C@H](C)Oc2ccc(NS(=O)(=O)c3ccc(Cl)cc3)cc2C1=O | – | 103 | – | 109 | – | – | –
O=S(=O)(Cc1ccccc1)N1CCCCN2[C@@H](CO)[C@@H](c3ccc(-c4ccccc4)cc3)[C@@H]2C1 | – | 99 | – | 103 | – | – | 107
C[C@H](CO)N1C[C@H](C)[C@H](CN(C)C(=O)Nc2ccc(C(F)(F)F)cc2)OCCCC[C@H](C)Oc2ccc(NC(=O)NC3CCCCC3)cc2C1=O | – | 122.4 | – | ? | 106.1 | – | –
O=C(Nc1ccccc1)N1CCCCN2[C@H](C1)[C@@H](c1ccc(C#Cc3ccccc3)cc1)[C@@H]2CO | – | – | – | · | · | · | ·
C[C@H]1CN([C@@H](C)CO)C(=O)c2cccc(NC(=O)Nc3ccccc3)c2O[C@H]1CN(C)Cc1ccc(C(=O)Nc2ccccc2N)cc1 | – | – | – | · | · | · | ·
O=C(Nc1ccc2c(c1)[C@@H]1C[C@H](CC(=O)N3CCc4ccccc4C3)O[C@H](CO)[C@@H]1O2)c1cccnc1 | · | – | – | · | · | · | ·
COc1ccc2c3c([nH]c2c1)[C@H](CO)N(Cc1nccs1)CC31CN(Cc2ccncc2)C1 | – | · | – | · | · | · | ·
CC(C)CC#Cc1ccc([C@H]2[C@@H](CO)N3CCCCN(S(=O)(=O)c4ccc(F)cc4)C[C@H]23)cc1 | – | – | – | · | · | · | ·
COc1ccc(S(=O)(=O)Nc2ccc3c(c2)C(=O)N([C@H](C)CO)C[C@@H](C)[C@H](CN(C)C(=O)Nc2ccccc2)OCCCC[C@@H](C)O3)cc1 | – | – | – | · | · | · | ·
O=C(Nc1ccccc1F)N1C[C@@H]2[C@H](c3ccccc31)[C@H](CO)N2C(=O)C1CCOCC1 | – | 107 | – | – | – | – | –
CCCN(C)C[C@H]1Oc2cc(C#C[C@H](C)O)ccc2S(=O)(=O)N([C@@H](C)CO)C[C@H]1C | – | – | – | · | · | · | ·
N#Cc1cccc(-c2ccc([C@@H]3[C@H](CO)N4CCCCN(C(=O)Nc5ccc(F)cc5)C[C@@H]34)cc2)c1 | – | – | – | · | · | · | ·
CO[C@H](CN(C)S(=O)(=O)c1ccc(F)cc1)[C@H](C)CN(Cc1ccccc1Cl)[C@H](C)CO | · | – | – | · | · | · | ·
COCC(=O)Nc1ccc2c(c1)C(=O)N(C)C[C@H](OC)[C@H](C)CN(C(=O)C1CCCC1)[C@H](C)CO2 | · | – | – | · | · | · | ·
CC(C)NC(=O)Nc1ccc2c(c1)C(=O)N([C@H](C)CO)C[C@H](C)[C@@H](CN(C)Cc1ccc(Cl)c(Cl)c1)OCCCC[C@H](C)O2 | – | · | · | · | · | · | ·
CCCNC(=O)N(C)C[C@@H]1Oc2ncc(C#Cc3ccccc3F)cc2C(=O)N([C@H](C)CO)C[C@H]1C | – | 107.1 | – | 97.5 | – | – | 42.6
O=S(=O)(Cc1ccccc1)N1CCCCN2[C@H](CO)[C@H](c3ccc(-c4cccnc4)cc3)[C@H]2C1 | – | 108 | – | 108 | – | – | 27
COc1ccc(NC(=O)N(C)C[C@@H]2OCCCC[C@@H](C)Oc3ccc(NC(=O)Nc4ccc5c(c4)OCO5)cc3C(=O)N([C@H](C)CO)C[C@H]2C)cc1 | – | – | – | · | · | · | ·
C/C=C/c1ccc2c(c1)O[C@H](CN(C)C(=O)c1cccc(F)c1)[C@@H](C)CN([C@H](C)CO)S2(=O)=O | – | – | – | · | · | · | ·
O=C(N[C@H]1CC[C@@H](CCn2cc(C3(O)CCCC3)nn2)O[C@H]1CO)c1ccccc1F | · | – | – | · | · | · | ·
COc1ccc(S(=O)(=O)N2CCCCN3[C@H](CO)[C@H](c4ccc(C#CC(C)C)cc4)[C@H]3C2)cc1 | – | 101.7 | – | 105.4 | 98.2 | 71.6 | 73.4
SMILES | C diff growth | T cruzi growth-1 | Pf Dd2 growth | T cruzi growth-2 | T cruzi growth-3 | 3T3 cytotox | NIH3T3 tox 2
COc1ccc2c3c([nH]c2c1)[C@@H](CO)N(C(=O)c1ccncc1)CC31CN(Cc2cccnc2)C1 | · | · | – | · | · | · | ·
N#C[C@@H]1[C@@H](c2ccc(C#CC3CCCCC3)cc2)[C@H](CO)N1S(=O)(=O)c1ccccc1 | – | – | – | · | · | · | ·
COc1ccc2c3c([nH]c2c1)[C@H](CO)N(Cc1cc(F)ccc1F)CC31CN(C(=O)CN(C)C)C1 | – | · | ? | · | · | · | ·
CO[C@@H](CN(C)S(=O)(=O)c1ccc(F)cc1)[C@@H](C)CN(Cc1ccccc1Cl)[C@H](C)CO | · | 107.2 | – | – | – | – | ?
Cc1ccc(S(=O)(=O)N(C)C[C@@H]2Oc3ccc(N(C)C)cc3CC(=O)N([C@@H](C)CO)C[C@H]2C)cc1 | – | · | – | · | · | · | ·
C[C@H](CO)N1C[C@H](C)[C@H](CN(C)C(=O)Nc2cc(F)ccc2F)Oc2cc(-c3cccc(C#N)c3)ccc2S1(=O)=O | – | · | – | · | · | · | ·
COc1ccc(C#Cc2ccc3c(c2)[C@H]2[C@H](CCN2C(=O)C2CC2)[C@@H](CO)N3)cc1 | – | 116 | – | – | – | – | –
COc1ccc2c3c(n(C)c2c1)[C@@H](CO)N(C(=O)Nc1ccc(F)cc1)CC31CCN(C(=O)CN2CCOCC2)CC1 | – | · | – | · | · | · | ·
O=C(c1ccccn1)N1C[C@@H]2[C@H](c3ccccc31)[C@@H](CO)N2C(=O)Nc1ccccc1F | – | – | – | · | · | · | ·
CCC(=O)N1CC[C@@H]2[C@H]1c1cc(C#Cc3ccc(F)cc3)ccc1N[C@@H]2CO | – | – | – | · | · | · | ·
CCCN(C)C[C@H]1Oc2cc(C#Cc3cccc(OC)c3)ccc2S(=O)(=O)N([C@H](C)CO)C[C@H]1C | – | · | – | · | · | · | ·
C[C@@H]1CN([C@@H](C)CO)C(=O)c2cc(NC(=O)C3CCCCC3)ccc2O[C@@H](C)CCCCO[C@@H]1CN(C)S(=O)(=O)c1ccc(Cl)cc1 | – | ? | -81 | 105 | – | – | –
